Cycloheximide cs: counter-screen hit for Shiga toxin inhibitors, cycloheximide | cell reporter, cycloheximide protein synthesis inhibition counterscreen | max response, % | 300,000 tested, 12% active; in the data active = max response mostly above about 13%, no sharp cut-off; inactive = mostly below about 14%; also: read at 38.3 µM for the half of the compounds with a filed dose; 0% is about no effect
NS1 function inh: blocks influenza NS1 protein function | AID 2326 | 270,000 tested, 0.4% active | Potency, µM (highest dose often 46.1 µM), for inactives: top-dose activity, positive = more growth; calls by dose curve; also: potency is read from the fitted curve at half-maximal effect; actives are rising curves; nearly all actives have a fitted effect of over 50% in size
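A cell-based growth assay was used: compounds that relieve NS1-induced slow growth of budding yeast raise OD600. Assay medium was yeast nitrogen base with ammonium sulphate and -URA supplement, pH 6.0, with 2% galactose.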
Shiga toxin inh: blocks Shiga toxin action in Vero cells | 290,000 tested, 9.2% active | AID 2315 | Vero cells, Shiga toxin protein synthesis inhibition reporter | inhibition, % at 38.7 µM; in the data active = inhibition mostly above about 28%, no sharp cut-off; inactive = mostly below about 43%; also: 0% is about no effect
AmpC detergent: blocks E. coli AmpC beta-lactamase in detergent assay. 370,000 tested, 0.041% active. Potency, µM (doses to about 114 µM), inactives show at the highest dose activity change, negative = inhibition, actives largely listed as inhibitors. AmpC hydrolysis of nitrocefin, absorbance 480 nm, 0.01% Triton. P00811. AID 485294;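 also: potency is read from the fitted curve at half-maximal effect; 0% = no-compound wells and -100% = no-enzyme wells; nearly all actives have a fitted effect of over 25% in size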
Target sequence (P00811 whole entry, looked up): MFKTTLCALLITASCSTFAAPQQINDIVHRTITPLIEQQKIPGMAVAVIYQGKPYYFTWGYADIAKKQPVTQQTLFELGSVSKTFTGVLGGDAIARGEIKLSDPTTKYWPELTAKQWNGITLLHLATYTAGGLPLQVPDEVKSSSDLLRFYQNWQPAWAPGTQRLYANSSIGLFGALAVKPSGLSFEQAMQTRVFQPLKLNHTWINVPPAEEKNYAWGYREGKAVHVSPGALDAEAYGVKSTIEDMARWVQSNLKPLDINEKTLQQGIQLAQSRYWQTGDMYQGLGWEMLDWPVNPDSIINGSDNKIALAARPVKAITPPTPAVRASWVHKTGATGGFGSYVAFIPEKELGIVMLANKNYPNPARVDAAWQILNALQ
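20 mM phosphate pH 7.0 + 0.01% (detergent screen) or 0.0001% Triton X-100; 5.3 nM AmpC reagent; cpd preinc 15 min RT; nitrocefin (800 uM stock) to start; A480 q20 s × 4 min; Activity was normalised to no-enzyme and no-compound control wells.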
AmpC no deterg: inhibitors of E. coli AmpC beta-lactamase without detergent; P00811; AmpC nitrocefin hydrolysis, absorbance 480 nm, 0.0001% Triton; Potency, µM (highest dose often 57.1 µM), for the others: at the top dose activity change, negative = inhibition, actives largely listed as inhibitors; 330,000 tested, 0.52% active; AID 485341;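 also: potency is read from the fitted curve at half-maximal effect; plate controls were no compound for no effect and no enzyme for full effect; nearly all actives have a fitted effect of over 20% in size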
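AmpC (5.3 nM in the dispensed reagent) in 20 mM phosphate pH 7.0 with 0.01% (detergent screen) or 0.0001% Triton X-100 was preincubated with compounds for 15 min at room temperature. Nitrocefin was then added from an 800 uM solution, and hydrolysis was followed at 480 nm.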
* = called active by the depositor; ? = inconclusive; nt = not tested or not shown. Many of the other results were omitted from the sample, so hits are more common in it than they were. Unless noted, calls follow the shape of the dose curve; as a rule, active = well fitted curve in the direction sought with a large enough effect; inconclusive = small, poorly fitted or top-dose-only effect, or another doubt; inactive = no such curve, though single readings can be large; an effect the other way counts as inactive or inconclusive.

SMILES | Cycloheximide cs | NS1 function inh | Shiga toxin inh | AmpC detergent | AmpC no deterg
O=c1ccccn1CCOc1ccccc1Cl | 19* | 10% | 45* | -2% | -8%
Cc1ccccc1/C=N/Nc1ncnc2nc[nH]c12 | 21* | 3% | 72* | 6% | -25%
Cc1cccc(N2CCN(C(=O)C3CCC(=O)N(Cc4ccccc4F)C3)CC2)c1C (stereo not drawn) | 15* | -22% | 9 | ? | 180%
O=C(OCc1cc(=O)n2nc(C3CC3)sc2n1)c1cccc(NC(=O)c2ccccc2Cl)c1 | nt | nt | nt | -5% | nt
CCn1nc(C)c(CNC(=O)c2cc(COc3ccccc3SC)on2)c1C | 25* | 4% | 57 | 0% | 80%
CCNC(=S)NNC(=O)c1cc(-c2cccc(OC)c2)nc2ccccc12 | 71* | 7% | 43 | -13% | -21%
O=C(Nc1ccc(Cl)cc1)c1csc(Cc2ccccc2)n1 | 37* | -1% | 75* | 6% | -17%
CCN(C(=O)CCS(=O)(=O)c1ccc2c(c1)CCN2C(C)=O)c1cccc(C(F)(F)F)c1 | nt | nt | nt | -6% | nt
Cc1ccccc1C(=O)Nc1ccc(NC(=O)c2cccs2)cc1 | nt | nt | nt | 2% | nt
COC(=O)c1ccc(NC(=O)Cn2ccn3nc(-c4ccc(OC)cc4)cc3c2=O)cc1 | nt | nt | nt | 5% | nt
O=C1C(=O)N(CCN2CCOCC2)C(c2ccccn2)/C1=C(/O)c1ccc(F)cc1 (stereo not drawn) | 10 | 5% | 15 | ? | 46%
O=C(Cc1cccc2ccccc12)Nc1ccccc1C(=O)O | 15 | 5% | 52 | 3% | -43%
COc1ccc(C(=O)NNC(=S)NC(=O)/C=C/c2cccs2)cc1 | 37* | 0% | 111* | 1% | -17%
CCCc1cnc2c(c1SCC(=O)Nc1ccccc1F)c(=O)n(C)c(=O)n2C | nt | nt | nt | 4% | nt
CCn1c(C)c(CS(=O)(=O)c2ccccc2)[nH]c1=O | 34* | -2% | 108 | -6% | -18%
COc1ccc(CN2CCN(Cc3ccccc3)C(CCO)C2)cc1OC (stereo not drawn) | -2 | 0% | -3 | -4% | 4%
O=C(NCCc1ccccc1)c1ccccc1NC(=O)C1CCCCC1C(=O)O (stereo not drawn) | 29* | -1% | 56* | 1% | -28%
CC(=O)c1cccc(N(CC(=O)Nc2ccc(F)cc2)S(C)(=O)=O)c1 | 11* | 4% | 41* | 2% | -43%
CC(C)(C)c1ccc(C(=O)Nc2cnccn2)cc1 | 27* | -7% | 41* | -8% | -10%
CC(C)CC(NC(=O)C(NC(=O)C1OC2OC(C)(C)OC2C2OC(C)(C)OC12)C(C)C)C(=O)O (stereo not drawn) | -2 | 6% | -6 | 5% | -9%
CN1CCN(C(=O)c2cc(C(C)(C)C)cc(C(C)(C)C)c2)CC1 | -4 | 5% | 11 | 4% | 96%
Oc1ccccc1CNc1cccc2cccnc12 | 45* | 8% | 62* | 11% | -21%
COc1cc(/C=C/C(=O)OCC(=O)N(C)CC(=O)Nc2ccc(F)cc2)ccc1OC(F)F | nt | nt | nt | -2% | 56%
CC(=O)N1CCN(C2=NC(=O)/C(=C/c3ccc(OS(=O)(=O)c4ccccc4)cc3)S2)CC1 | -4 | 22% | -5 | 0% | 95%
N#Cc1nc(-c2ccc(OCc3ccccc3)cc2)oc1NCc1cccnc1 | 2 | -2% | 40 | -11% | -2%
SMILES | Cycloheximide cs | NS1 function inh | Shiga toxin inh | AmpC detergent | AmpC no deterg
O=C(O)Cc1ccc(C(=O)c2cccs2)s1 | 16 | 4% | 27 | 9% | -40%
O=C(c1ccc(NS(=O)(=O)c2ccc3[nH]c(=O)[nH]c3c2)cc1)N1CCN(c2ccccc2O)CC1 | nt | nt | nt | -4% | -39%
CN(CC(=O)NCCc1ccccc1)Cc1ccco1 | 32* | -5% | 99* | -1% | 0%
CO[C@@]1(NC(=O)C2SC(=C(C(N)=O)C(=O)O)S2)C(=O)N2C(C(=O)O)=C(CSc3nnnn3C)CS[C@@H]21 (stereo partly drawn) | nt | nt | nt | 18µM* | 7.1µM*
COc1cc(/C=C/C(=O)NCc2ccccn2)cc(OC)c1OC | -2 | -11% | 6 | 0% | -5%
Cc1ccc2cc(C)c3nnc(SCC(=O)Nc4nc5c(s4)CCCC5)n3c2c1C | 12* | 0% | 20 | -3% | 186%
Cc1ccccc1CC(=O)N1CCCC(CCC(=O)N2CCN(c3ccccn3)CC2)C1 (stereo not drawn) | -1 | -2% | -8 | 7% | 157%
CCOC(=O)c1ccc2ncc(C(=O)OCC)c(Nc3ccc(C)c(Br)c3)c2c1 | nt | nt | nt | 3% | nt

Screens from PubChem BioAssay.
